Assay results reported in ChEMBL document CHEMBL3988442, “University of Dundee, Small-Polar-MMV Screening Library” (2021).
In all, about 48,000 compounds went through this assay and about 13,000 (27%) showed an effect of 50% or more. The list shows a part of the results.

These compounds were tested on Wolbachia pipientis (assay: Anti-Wolbachia Cell-Based Screen). Conditions: 5 µM.
Type: functional
Design: scale not given: in the data most compounds retested in dose-response had high values

Structure (SMILES) | Percent Effect [%]
Cc1nc(C)n(C2CCCN(C(=O)CCCn3ccnc3)C2)n1 (stereo not drawn) | -10.35
Cc1ccnc(C2CCN(C(=O)c3cnn(C)c3)CC2)n1 | 85.52
Cc1ccc(N2CCc3ncc(CNc4ccccn4)n3CC2)nn1 | 114.5
O=S(=O)(c1ccc(F)cc1)n1cc(Cl)cn1 | 120.8
Cc1csc(-c2ccc(NC(=O)N3CCOCC3)cc2)n1 | 9.555
COCCC1(CO)CCCN(Cc2ccc(C(F)(F)F)cc2)C1 (stereo not drawn) | -12.26
O=C(NCC(O)c1ccc(F)c(F)c1)c1cccnc1OCC(F)(F)F (stereo not drawn) | 8.161
CC[C@@H]1N(Cc2cc(OC)cc(OC)c2)CCC[C@]12CCC(=O)N2C | 92.68
CC(C)C(=O)N1Cc2ccccc2CC2(CCCN2C)C1 (stereo not drawn) | 90.17
COc1ccc(C(=O)N2C[C@@H](CN3CCOCC3)[C@@H](CO)C2)c(C)c1 | -1.833
c1cnn(CC2CN(Cc3nnc(C4CC4)o3)CCO2)c1 (stereo not drawn) | 144.3
CN(Cc1nnc(C2CC2)o1)C1CCN(CCc2cccs2)C1 (stereo not drawn) | -15.6
O=C(c1ccc(N2CCCC2)nn1)N1CCCC(n2cccn2)C1 (stereo not drawn) | 6.785
CC(C)c1nc(CN2CCCCC2Cn2cncn2)cs1 (stereo not drawn) | 82.22
CC(=O)Nc1nc(C2CCN(C(=O)C3CCC3)CC2)cs1 | 103.4
COc1ccc(C2CCCN2c2cnc3ccccc3n2)c(OC)c1 (stereo not drawn) | 8.411
CN(Cc1cccs1)C1CCC[C@@H]2CN(C(=O)c3cnccn3)C[C@H]12.O=C(O)C(F)(F)F (stereo partly drawn) | 14.26
CN1CCN(C2CCN(c3cnc4ccccc4n3)CC2)C1=O | 19.91
CCOc1ccc(C#N)cc1NCC(=O)Nc1cc(C)no1 | 4.952
Cc1ccccc1CN1CCC(NCC2CNc3ccnn3C2)CC1 (stereo not drawn) | 8.316
Cc1ccc(-c2ccc(C3CNCCO3)nc2)cc1.Cl (stereo not drawn) | 114.4
COc1ccc(C)cc1NC(=O)Nc1cnc(N2CCCC2)nc1 | 135.2
Cn1cc(-c2nc(C3CCN(CC4CC4)CC3)cc3c2ncn3C)cn1 | -12.1
COCCC1COC2(CCN(C(=O)CC3CCCC3)CC2)C1 (stereo not drawn) | -6.475
CCC[C@H]1CN(S(=O)(=O)c2ccc(Cl)cc2)C[C@@H]1NC(C)=O | 12.77

Structure (SMILES) | Percent Effect [%]
Clc1snnc1CN1CCOC(CNc2cccnn2)C1 (stereo not drawn) | -2.392
CC(C)Cc1noc(CN2CCN(C(=O)c3cccc(F)c3)CC2)n1 | 1.261
COc1ccccc1N1CCN(C(=O)CSCC2CC2)C(C)C1 (stereo not drawn) | 12.11
Cn1cccc1C(=O)N1CCC2(CCCN2c2ncccn2)CC1.O=C(O)C(F)(F)F | 1.069
CC(C)c1noc(CCNC(=O)NCC2Cc3ccccc3O2)n1 (stereo not drawn) | 104.8
Cc1ccc(=O)n(CC2(O)CCN(Cc3cnc(C)nc3)CC2)n1 | -9.776
CC(C)(C)OC(=O)N1CCN(c2ccc(F)cc2)CC1C(=O)O (stereo not drawn) | 89.96
CC(C)c1nn(C)c(N(C)C)c1CNCC(O)c1ccccc1F (stereo not drawn) | -5.015
CC[C@@H]1N(Cc2ccoc2)CCC[C@]12CCC(=O)N2CCOC.O=C(O)C(F)(F)F | 119.5
CCN1C[C@H]2CCN(C(=O)Cc3cccc(OC)c3)CC[C@H]2S1(=O)=O | 109.3
COC(=O)c1ccc(N2CCN(CCN3CCOCC3)C(C)C2)cc1 (stereo not drawn) | -3.012
O=C(O)C(F)(F)F.O=C(O)C(F)(F)F.c1cncc(COCc2nnc3n2CCN(Cc2ccsc2)C3)c1 | -0.7002
O=C(NCc1cc2ccccc2s1)c1cc(CN2CCCC(O)C2)on1 (stereo not drawn) | 4.701
CC(=O)c1cc(CN2C[C@@H](C(=O)O)[C@H](c3cccnc3)C2)cs1 | -13.15
O=S(=O)(NCC(O)c1ccc(C(F)(F)F)cc1)C1CC1 (stereo not drawn) | -5.07
O=S(=O)(c1cccnc1)N1C[C@@H]2CC[C@H](C1)N(Cc1ccccc1)C2 | -31.29
O=C(CC1CCCO1)NCCc1ccc(Br)cc1F (stereo not drawn) | 2.724
CC(=O)c1ccc(Cl)c(Cl)c1OCC(=O)NC(N)=O | 29.22
CCc1noc(CCCC(=O)N2CCCC(c3ccn[nH]3)C2)n1 (stereo not drawn) | -18.93
CCc1nccn1CCC(=O)N1CCCC1c1ccc(F)cc1 (stereo not drawn) | 18.71
O=C(O)C(F)(F)F.c1cncc(N2CCCn3nnc(COCC4CC4)c3C2)c1 | 122.7
CC(C)C(C(=O)N1CCC2(CC1)CN(C)C(=O)O2)c1ccccc1 (stereo not drawn) | -0.7993
CCC(C)Oc1ccccc1CN1Cc2ncccc2C1=O (stereo not drawn) | 3.69
CCn1nc(C)cc1C(=O)NCc1nc(C)no1 | 111.2
CN1CCc2[nH]nc(C(=O)N3CCCC4(CC3)CNC(=O)O4)c2C1 (stereo not drawn) | 1.077

Structure (SMILES) | Percent Effect [%]
Cc1c(C(C)NC2CCOCC2)cnn1-c1ccc(F)cc1F (stereo not drawn) | -3.497
O=C(NC1CC1)[C@H]1[C@@H]2CN(Cc3ccc(-c4ccn[nH]4)s3)C[C@@H]21 | -3.84
CCCN1CCCC2(CCN(C(=O)CCCn3cncn3)C2)C1=O (stereo not drawn) | -10.51
COC(=O)[C@H]1CN(C(=O)NC(C)C)CCN1C(=O)c1cccs1 | 13.93
CC(NCc1cccnc1)c1cc2c(cc1Br)OCCO2 (stereo not drawn) | -3.161
CN(Cc1noc2c1CCCC2)C(=O)CN1C(=O)CSc2ccccc21 | 0.5887
Cc1csc(C2(NCC(O)COc3ccc(F)cc3)CCC2)n1 (stereo not drawn) | -11.72
CN(Cc1coc(-c2ccccc2)n1)CC1CCCN1c1cccnn1 (stereo not drawn) | 26.49
Cn1cc(N2CC3(CCN(Cc4nccn4C)C3)CC2=O)cn1.O=C(O)C(F)(F)F (stereo not drawn) | -13.1
CCn1cc(CNc2ccc(N(C)CCOC)cn2)cn1 | 3.344
COc1cccc2c1OCC(C(=O)N1Cc3ccccc3C1)C2 (stereo not drawn) | -46.74
OCc1cc2ccccc2nc1NCC1CCN(CC(F)(F)F)C1 (stereo not drawn) | -4.701
Cc1n[nH]c(C)c1CCC(=O)N(C)Cc1cn[nH]c1-c1ccc(F)cc1 | 62.4
CC(C)c1nccn1-c1cncc(C2CCCN(C3CCCC3)C2)n1 (stereo not drawn) | 108
Cc1cnn(CC2CCCCN2Cc2nnc(C3CC3)n2C)c1 (stereo not drawn) | 0.7799
Cn1nc(Cn2cccn2)c2c1CN(Cc1ccsc1)C2.O=C(O)C(F)(F)F | -9.596
CC(=O)Nc1ccc(Cl)c(C(=O)N(C)C(C)c2ccon2)c1 (stereo not drawn) | 2.031
CCS(=O)(=O)N1CCc2c(nc(C3CCCN3)nc2NC)C1.Cl (stereo not drawn) | 89.89
CCOc1cc(CNCCCn2ccnc2)cc(Cl)c1OC | -2.323
COc1ccccc1S(=O)(=O)Nc1ccc2c(C(=O)O)c[nH]c2c1 | -5.607
CC(C)CCN1N=C(C(=O)N2CCCCCC2)S(=O)(=O)c2ccccc21 | 20.76
O=C(c1ccc(F)cc1F)N1CC[C@H](O)[C@@H](N2CCOCC2)CC1 | 0.4748
Cc1nn(C)c(N(C)C)c1CNC(C)COc1ccc(F)cc1 (stereo not drawn) | 102.4
